# Assay results: PubChem BioAssay (EPA / NIEHS)
# Results filed as inconclusive are left out. Some structures have more than one record in an assay (separate samples or runs), and their calls can disagree. Calls of active or inactive are those of the source. How the source made its calls: active means hit-call score of the fitted dose curve at least 0.9, where 1 is the maximum; inconclusive means response in the unintended direction; inactive means score below 0.9.
# Assays:
# [1] = target: human Matrix Metalloproteinase-1 (MMP1), MMP1 (gene 4312) (UniProt P03956); test: NVS_ENZ_hMMP1: NovaScreen (NVS) Enzymatic Assay for human Matrix Metalloproteinase-1 (MMP1) (AID 2283181)
# Summary of the method: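 Human MMP1 enzyme activity measured by fluorescence 1 h after dosing, cell-free, with a specific substrate. Screened in duplicate at 25 uM; hits (e.g. 30% inhibition) run in concentration-response up to 50 uM; loss of signal versus DMSO.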
# [2] = target: human Phosphodiesterase 4A1 (PDE4A1), PDE4A (gene 5141) (UniProt P27815); test: NVS_ENZ_hPDE4A1: NovaScreen (NVS) Enzymatic Assay for human Phosphodiesterase 4A1 (PDE4A1) (AID 2283191)
# Summary of the method: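 Cell-free recombinant human PDE4A1 with fluorescent substrate; product separated by electrophoretic mobility shift, 1 h. Screened at 25 uM, then up to 50 uM in concentration-response; loss of signal fitted against DMSO.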
# [3] = target: human Phosphodiesterase 5 (PDE5), PDE5A (gene 8654) (UniProt O76074); test: NVS_ENZ_hPDE5: NovaScreen (NVS) Enzymatic Assay for human Phosphodiesterase 5 (PDE5) (AID 2283194)
# Summary of the method: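 Recombinant human PDE5 with specific substrate, read 1 h after dosing by fluorescence with electrophoretic mobility-shift separation of substrate and product. Initial single-concentration duplicate screen at 25 uM, actives followed in concentration series; loss of activity versus DMSO.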
# [4] = target: Collagenase 3 (Homo sapiens) (UniProt P45452); test: NVS_ENZ_hMMP13: NovaScreen (NVS) Enzymatic Assay for human Matrix Metalloproteinase-13 (MMP13) (AID 2283182)
# Summary of the method: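 Recombinant MMP13 cleaving fluorescent substrate, cell-free, measured 1 h after dosing. Primary duplicate screen at 25 uM; actives tested in concentration-response up to 50 uM; loss of signal relative to DMSO.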
# [5] = target: human Janus Kinase 2 (Jak2), JAK2 (gene 3717) (UniProt O60674); test: NVS_ENZ_hJak2: NovaScreen (NVS) Enzymatic Assay for human Janus Kinase 2 (Jak2) (AID 2283169)
# Summary of the method: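 Cell-free recombinant human JAK2 enzyme activity assay, fluorescence/electrophoretic mobility shift read 1 h after dosing. Screened in duplicate at 25 uM, then concentration-response up to 50 uM; activity as signal loss relative to DMSO.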
# [6] = target: human Matrix Metalloproteinase-9 (MMP9), MMP9 (gene 4318) (UniProt P14780); test: NVS_ENZ_hMMP9: NovaScreen (NVS) Enzymatic Assay for human Matrix Metalloproteinase-9 (MMP9) (AID 2283190);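 further: cell-free recombinant MMP9 protease activity read by fluorescent substrate signal; active means inhibition seen as loss of fluorescence signal versus DMSO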
# Summary of the method: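 Extracted enzyme, fluorescent substrate, 1 h post-dose read. Single conc 25 uM in duplicate, then concentration series for actives. Activity = signal loss relative to DMSO negative control.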
# [7] = target: human IkappaB Kinase alpha (IKKa), CHUK (gene 1147) (UniProt O15111); test: NVS_ENZ_hIKKa: NovaScreen (NVS) Enzymatic Assay for human IkappaB Kinase alpha (IKKa) (AID 2283167)
# Summary of the method: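 Cell-free recombinant human IKKa with fluorescent substrate, product separated by electrophoretic mobility shift; read 1 hour after dosing. Primary screen duplicate at 25 uM, actives then concentration-response up to 50 uM; loss of signal relative to DMSO.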
# [8] = target: human Insulin Receptor (InsR), INSR (gene 3643) (UniProt P06213); test: NVS_ENZ_hInsR: NovaScreen (NVS) Enzymatic Assay for human Insulin Receptor (InsR) (AID 2283168)
# Summary of the method: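 Fluorescent substrate phosphorylation by recombinant kinase, product resolved by electrophoretic mobility shift, read 1 h after dosing. Screened in duplicate at 25 uM; hits (e.g., 30% inhibition) run in concentration-response to 50 uM; DMSO as baseline.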
# [9] = target: human MAP Kinase-Activated Protein Kinase 2 (MAPKAPK2), MAPKAPK2 (gene 9261) (UniProt P49137); test: NVS_ENZ_hMAPKAPK2: NovaScreen (NVS) Enzymatic Assay for human MAP Kinase-Activated Protein Kinase 2 (MAPKAPK2) (AID 2283178)
# Summary of the method: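 Cell-free recombinant human MAPKAPK2 activity measured by fluorescence with electrophoretic mobility shift separation of substrate and product, 1 hr after dosing. Loss of signal versus DMSO; primary screen at 25 uM, concentration-response up to 50 uM.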
# [10] = target: human MET Proto-Oncogene, Receptor Tyrosine Kinase (MET), MET (gene 4233) (UniProt P08581); test: NVS_ENZ_hMet: NovaScreen (NVS) Enzymatic Assay for human MET Proto-Oncogene, Receptor Tyrosine Kinase (MET) (AID 2283180)
# Summary of the method: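 Cell-free MET kinase assay using recombinant protein and fluorescent substrate, with mobility-shift separation; read 1 h after dosing. Primary duplicate at 25 uM; actives in singleton concentration-response to 50 uM maximum. Signal loss versus DMSO.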
# [11] = target: human Mitogen- and Stress-activated Protein Kinase-1 (Msk1), RPS6KA5 (gene 9252) (UniProt O75582); test: NVS_ENZ_hMsk1: NovaScreen (NVS) Enzymatic Assay for human Mitogen- and Stress-activated Protein Kinase-1 (Msk1) (AID 2283187)
# Summary of the method: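 Recombinant kinase with fluorescent substrate; product separated by electrophoretic mobility shift, read 1 h after dosing. Screened in duplicate at 25 uM; hits (e.g. ≥30% inhibition) tested in concentration–response up to 50 uM. DMSO baseline.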
# [12] = target: cAMP-dependent protein kinase catalytic subunit alpha (Homo sapiens) (UniProt P17612); test: NVS_ENZ_hPKA: NovaScreen (NVS) Enzymatic Assay for human Protein Kinase A (PKA) (AID 2283192)
# Summary of the method: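 Recombinant human PKA with specific fluorescent substrate, product separated by electrophoretic mobility shift, read 1 h after dosing. Primary screen at 25 uM in duplicate; actives then run in concentration-response up to 50 uM, activity relative to DMSO.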
# [13] = target: Mitogen-activated protein kinase 3 (Homo sapiens) (UniProt P27361); test: NVS_ENZ_hMAPK3: NovaScreen (NVS) Enzymatic Assay for human Mitogen-Activated Protein Kinase 3 (MAPK 3) (AID 2283177)
# Summary of the method: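 Cell-free enzymatic assay with recombinant protein and specific substrate; fluorescence and electrophoretic mobility shift read-out 1 h after dosing. Primary screen duplicate at 25 uM; actives then run in concentration-response up to 50 uM, loss of signal versus DMSO.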
# [14] = target: human Mitogen-Activated Protein Kinase 1 (MAPK 1), MAPK1 (gene 5594) (UniProt P28482); test: NVS_ENZ_hMAPK1: NovaScreen (NVS) Enzymatic Assay for human Mitogen-Activated Protein Kinase 1 (MAPK 1) (AID 2283175)
# Summary of the method: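 Cell-free recombinant human MAPK1 enzymatic assay, fluorescence/electrophoretic mobility shift read at 1 h; loss of signal vs DMSO. Primary screen in duplicate at 25 uM; actives (e.g. ≥30% inhibition) run as concentration-response up to 50 uM.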
# [15] = target: human Matrix Metalloproteinase-7 (MMP7), MMP7 (gene 4316) (UniProt P09237); test: NVS_ENZ_hMMP7: NovaScreen (NVS) Enzymatic Assay for human Matrix Metalloproteinase-7 (MMP7) (AID 2283183)
# Summary of the method: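 Cell-free fluorescence enzymatic assay read 1 h after compound addition, activity loss analyzed against DMSO. Primary duplicate testing at 25 uM; compounds meeting threshold rerun in singleton concentration-response up to 50 uM.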
# [16] = target: human Matrix Metalloproteinase-2 (MMP2), MMP2 (gene 4313) (UniProt P08253); test: NVS_ENZ_hMMP2: NovaScreen (NVS) Enzymatic Assay for human Matrix Metalloproteinase-2 (MMP2) (AID 2283184)
# Summary of the method: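 Cell-free recombinant MMP2 activity with a fluorescent substrate, read 1 h after dosing. Primary screen in duplicate at 25 uM; actives then run in concentration series; loss of signal fitted versus DMSO.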
# [17] = target: human p21 Activated Kinase 4 (PAK4), PAK4 (gene 10298) (UniProt O96013); test: NVS_ENZ_hPAK4: NovaScreen (NVS) Enzymatic Assay for human p21 Activated Kinase 4 (PAK4) (AID 2283189)
# Summary of the method: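 Cell-free recombinant human PAK4 activity assay; fluorescent substrate and product separated by electrophoretic mobility shift, read 1 h after dosing. Initially tested in duplicate at 25 uM, relative to DMSO baseline.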
# [18] = target: human NIMA (Never In Mitosis Gene A)-Related Kinase 2 (NEK2), NEK2 (gene 4751) (UniProt P51955); test: NVS_ENZ_hNEK2: NovaScreen (NVS) Enzymatic Assay for human NIMA (Never In Mitosis Gene A)-Related Kinase 2 (NEK2) (AID 2283188)
# Summary of the method: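 Cell-free NEK2 enzyme activity after 1 h exposure, read by fluorescence with electrophoretic mobility shift separating substrate and product. Primary screen in duplicate at 25 uM; actives then run as concentration series. Loss of signal versus DMSO scored.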
# Chain of human Phosphodiesterase 4A1 (PDE4A1), PDE4A (gene 5141) (P27815 whole entry, looked up): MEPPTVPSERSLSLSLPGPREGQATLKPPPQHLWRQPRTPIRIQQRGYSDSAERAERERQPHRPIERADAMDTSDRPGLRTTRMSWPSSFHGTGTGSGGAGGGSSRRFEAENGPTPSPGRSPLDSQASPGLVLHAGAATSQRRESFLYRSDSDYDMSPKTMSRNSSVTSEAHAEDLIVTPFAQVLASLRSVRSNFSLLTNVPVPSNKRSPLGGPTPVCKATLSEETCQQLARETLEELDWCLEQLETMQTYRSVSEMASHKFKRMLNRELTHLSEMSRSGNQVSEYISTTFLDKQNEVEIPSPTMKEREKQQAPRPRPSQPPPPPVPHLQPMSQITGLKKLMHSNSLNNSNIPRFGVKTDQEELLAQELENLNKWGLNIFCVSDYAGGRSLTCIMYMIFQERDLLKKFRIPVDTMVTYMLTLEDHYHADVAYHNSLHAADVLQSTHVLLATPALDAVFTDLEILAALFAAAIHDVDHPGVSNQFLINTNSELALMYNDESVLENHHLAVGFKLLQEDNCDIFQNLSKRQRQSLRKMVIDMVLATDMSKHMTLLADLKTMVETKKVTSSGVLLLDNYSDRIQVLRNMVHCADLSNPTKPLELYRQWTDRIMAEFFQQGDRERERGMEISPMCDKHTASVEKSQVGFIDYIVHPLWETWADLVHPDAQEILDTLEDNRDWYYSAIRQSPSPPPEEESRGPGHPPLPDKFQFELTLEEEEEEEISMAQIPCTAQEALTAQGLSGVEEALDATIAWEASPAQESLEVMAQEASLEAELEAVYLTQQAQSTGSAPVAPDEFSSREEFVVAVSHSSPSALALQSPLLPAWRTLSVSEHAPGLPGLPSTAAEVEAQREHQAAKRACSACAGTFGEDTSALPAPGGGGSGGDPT
# Chain of human Janus Kinase 2 (Jak2), JAK2 (gene 3717) (O60674 whole entry, looked up): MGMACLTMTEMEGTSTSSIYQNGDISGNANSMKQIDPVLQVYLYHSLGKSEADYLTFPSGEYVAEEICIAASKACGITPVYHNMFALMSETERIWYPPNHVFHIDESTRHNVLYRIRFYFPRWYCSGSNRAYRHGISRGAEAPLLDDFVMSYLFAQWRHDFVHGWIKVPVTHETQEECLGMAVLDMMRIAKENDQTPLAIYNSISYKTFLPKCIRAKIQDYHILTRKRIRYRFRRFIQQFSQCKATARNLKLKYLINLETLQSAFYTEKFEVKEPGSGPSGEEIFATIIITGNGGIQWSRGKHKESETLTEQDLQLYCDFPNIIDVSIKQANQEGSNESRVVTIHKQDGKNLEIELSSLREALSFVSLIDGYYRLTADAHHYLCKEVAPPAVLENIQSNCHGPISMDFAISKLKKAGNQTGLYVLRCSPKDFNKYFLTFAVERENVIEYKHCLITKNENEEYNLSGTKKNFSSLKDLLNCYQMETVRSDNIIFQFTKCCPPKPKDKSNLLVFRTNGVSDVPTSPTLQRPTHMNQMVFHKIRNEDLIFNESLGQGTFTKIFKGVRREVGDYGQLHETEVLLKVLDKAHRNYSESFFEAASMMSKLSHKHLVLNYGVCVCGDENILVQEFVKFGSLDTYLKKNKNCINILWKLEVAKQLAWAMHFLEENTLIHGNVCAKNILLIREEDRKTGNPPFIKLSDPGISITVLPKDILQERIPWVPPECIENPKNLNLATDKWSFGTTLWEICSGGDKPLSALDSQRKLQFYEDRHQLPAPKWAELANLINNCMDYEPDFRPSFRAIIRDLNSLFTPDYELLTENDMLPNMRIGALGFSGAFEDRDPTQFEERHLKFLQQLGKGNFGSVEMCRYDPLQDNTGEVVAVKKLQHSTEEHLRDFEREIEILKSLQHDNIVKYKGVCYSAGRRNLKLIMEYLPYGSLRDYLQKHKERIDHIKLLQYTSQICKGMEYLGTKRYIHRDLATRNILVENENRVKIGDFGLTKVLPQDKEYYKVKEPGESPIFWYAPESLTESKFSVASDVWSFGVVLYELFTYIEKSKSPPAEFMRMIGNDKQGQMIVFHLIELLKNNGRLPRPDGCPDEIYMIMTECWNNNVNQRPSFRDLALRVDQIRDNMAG
# Chain of Mitogen-activated protein kinase 3 (Homo sapiens) (P27361 whole entry, looked up): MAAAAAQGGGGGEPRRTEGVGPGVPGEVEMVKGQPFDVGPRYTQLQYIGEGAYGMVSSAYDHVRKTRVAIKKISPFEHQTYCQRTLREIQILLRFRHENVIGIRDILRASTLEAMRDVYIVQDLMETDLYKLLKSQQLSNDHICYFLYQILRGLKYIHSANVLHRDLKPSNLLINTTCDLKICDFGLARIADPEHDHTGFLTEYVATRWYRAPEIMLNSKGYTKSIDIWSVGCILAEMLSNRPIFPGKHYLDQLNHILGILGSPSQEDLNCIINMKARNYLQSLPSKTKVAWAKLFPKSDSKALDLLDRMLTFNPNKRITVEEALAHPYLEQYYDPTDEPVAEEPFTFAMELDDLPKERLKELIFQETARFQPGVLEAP
# Chain of human Matrix Metalloproteinase-9 (MMP9), MMP9 (gene 4318) (P14780 whole entry, looked up): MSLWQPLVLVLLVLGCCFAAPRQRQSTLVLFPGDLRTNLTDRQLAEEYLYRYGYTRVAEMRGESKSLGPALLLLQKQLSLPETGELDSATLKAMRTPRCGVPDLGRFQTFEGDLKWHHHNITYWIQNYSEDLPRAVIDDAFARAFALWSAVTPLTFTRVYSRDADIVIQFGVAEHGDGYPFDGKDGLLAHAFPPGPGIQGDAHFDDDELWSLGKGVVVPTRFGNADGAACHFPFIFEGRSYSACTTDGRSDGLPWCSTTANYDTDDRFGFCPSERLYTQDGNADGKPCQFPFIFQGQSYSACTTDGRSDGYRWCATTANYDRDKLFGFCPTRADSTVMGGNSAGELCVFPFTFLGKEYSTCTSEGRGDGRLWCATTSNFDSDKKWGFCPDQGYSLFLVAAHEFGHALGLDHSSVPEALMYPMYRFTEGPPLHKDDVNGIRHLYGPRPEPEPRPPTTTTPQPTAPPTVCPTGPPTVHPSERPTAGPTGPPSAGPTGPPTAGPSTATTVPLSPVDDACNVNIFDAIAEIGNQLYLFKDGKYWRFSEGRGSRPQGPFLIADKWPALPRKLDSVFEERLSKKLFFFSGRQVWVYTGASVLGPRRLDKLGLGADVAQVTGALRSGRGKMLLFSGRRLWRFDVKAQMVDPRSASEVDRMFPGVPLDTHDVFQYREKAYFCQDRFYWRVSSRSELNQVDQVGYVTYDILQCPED
# Chain of human Matrix Metalloproteinase-7 (MMP7), MMP7 (gene 4316) (P09237 whole entry, looked up): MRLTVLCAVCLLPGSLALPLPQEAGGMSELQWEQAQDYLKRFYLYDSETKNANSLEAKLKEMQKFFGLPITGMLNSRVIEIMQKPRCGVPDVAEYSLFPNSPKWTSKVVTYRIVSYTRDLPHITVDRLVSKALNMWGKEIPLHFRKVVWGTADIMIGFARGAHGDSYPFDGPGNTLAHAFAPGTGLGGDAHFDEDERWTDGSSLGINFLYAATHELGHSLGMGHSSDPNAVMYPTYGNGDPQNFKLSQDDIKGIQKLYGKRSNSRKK
# Chain of human Matrix Metalloproteinase-2 (MMP2), MMP2 (gene 4313) (P08253 whole entry, looked up): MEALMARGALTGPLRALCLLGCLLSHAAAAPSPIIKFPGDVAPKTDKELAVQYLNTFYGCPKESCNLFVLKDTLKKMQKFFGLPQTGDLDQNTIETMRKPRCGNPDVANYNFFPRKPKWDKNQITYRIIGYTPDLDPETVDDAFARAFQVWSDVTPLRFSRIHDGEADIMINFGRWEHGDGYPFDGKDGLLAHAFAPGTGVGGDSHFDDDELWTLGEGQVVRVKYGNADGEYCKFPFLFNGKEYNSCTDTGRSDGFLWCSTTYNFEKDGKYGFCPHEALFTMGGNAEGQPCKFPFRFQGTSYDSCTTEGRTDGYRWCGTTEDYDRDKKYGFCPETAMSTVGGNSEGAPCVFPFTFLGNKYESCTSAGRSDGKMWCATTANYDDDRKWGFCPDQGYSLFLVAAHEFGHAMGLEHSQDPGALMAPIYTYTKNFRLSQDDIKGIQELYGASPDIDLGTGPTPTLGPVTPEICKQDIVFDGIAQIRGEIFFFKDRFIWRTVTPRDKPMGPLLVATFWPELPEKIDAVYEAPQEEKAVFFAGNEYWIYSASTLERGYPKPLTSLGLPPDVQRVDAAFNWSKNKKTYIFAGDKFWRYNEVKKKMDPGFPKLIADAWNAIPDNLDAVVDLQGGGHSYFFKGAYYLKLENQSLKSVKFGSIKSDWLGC
# Chain of human Mitogen-Activated Protein Kinase 1 (MAPK 1), MAPK1 (gene 5594) (P28482 whole entry, looked up): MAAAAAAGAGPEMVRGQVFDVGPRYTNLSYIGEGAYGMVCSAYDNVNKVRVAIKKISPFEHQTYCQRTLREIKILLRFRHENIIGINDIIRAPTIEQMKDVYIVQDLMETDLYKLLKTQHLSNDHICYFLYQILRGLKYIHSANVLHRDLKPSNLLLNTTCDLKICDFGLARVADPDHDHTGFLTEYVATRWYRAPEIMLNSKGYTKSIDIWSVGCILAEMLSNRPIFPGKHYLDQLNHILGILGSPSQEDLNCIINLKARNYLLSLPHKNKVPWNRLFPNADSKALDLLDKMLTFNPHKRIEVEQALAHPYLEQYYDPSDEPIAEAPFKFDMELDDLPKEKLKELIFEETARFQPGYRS
# Chain of human MAP Kinase-Activated Protein Kinase 2 (MAPKAPK2), MAPKAPK2 (gene 9261) (P49137 whole entry, looked up): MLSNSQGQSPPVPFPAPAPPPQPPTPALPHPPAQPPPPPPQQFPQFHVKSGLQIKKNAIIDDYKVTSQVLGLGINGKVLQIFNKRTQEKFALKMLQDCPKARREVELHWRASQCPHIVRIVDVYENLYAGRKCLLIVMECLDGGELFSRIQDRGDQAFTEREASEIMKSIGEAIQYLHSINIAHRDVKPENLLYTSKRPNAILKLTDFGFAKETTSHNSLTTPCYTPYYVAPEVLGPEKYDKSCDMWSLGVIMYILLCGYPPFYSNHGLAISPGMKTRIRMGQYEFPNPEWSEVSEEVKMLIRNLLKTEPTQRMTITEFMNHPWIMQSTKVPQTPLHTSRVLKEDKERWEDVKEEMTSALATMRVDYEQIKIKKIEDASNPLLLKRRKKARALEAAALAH
smiles,measurement,setting,value
CCCN(CCOc1c(Cl)cc(Cl)cc1Cl)C(=O)n1ccnc1,AC50,[1],13 µM (active)
same,AC50,[2],7.79 µM (active)
same,AC50,[3],9.58 µM (active)
COC(=O)c1ccccc1S(=O)(=O)NC(=O)Nc1nc(C)nc(OC)n1,outcome,[4],inactive
CC[C@H](C)[C@H]1O[C@]2(C=C[C@@H]1C)C[C@@H]1C[C@@H](C/C=C(\C)[C@@H](O[C@H]3C[C@H](OC)[C@@H](O[C@H]4C[C@H](OC)[C@@H](O)[C@H](C)O4)[C@H](C)O3)[C@@H](C)/C=C/C=C3\CO[C@@H]4[C@H](O)C(C)=C[C@@H](C(=O)O1)[C@]34O)O2 (tested in a mixture with another compound),AC50,[5],13.8 µM (active)
same,AC50,[4],25 µM (active)
same,AC50,[6],5.22 µM (active)
CNC(=O)CSP(=S)(OC)OC,outcome,[6],inactive
O=C(O)C(F)(F)C(F)(F)C(F)(F)C(F)(F)C(F)(F)C(F)(F)C(F)(F)F,outcome,[7],inactive
same,outcome,[8],inactive
same,outcome,[9],inactive
same,outcome,[10],inactive
same,outcome,[4],inactive
same,outcome,[11],inactive
same,outcome,[6],inactive
same,outcome,[12],inactive
COP(=S)(OC)Oc1ccc([N+](=O)[O-])cc1,outcome,[2],inactive
O=[N+]([O-])/N=C1\NCCN1Cc1ccc(Cl)nc1,outcome,[13],inactive
COc1nn(CSP(=S)(OC)OC)c(=O)s1,AC50,[2],9.55 µM (active)
COC(=O)c1ccccc1S(=O)(=O)NC(=O)N(C)c1nc(C)nc(OC)n1,outcome,[14],inactive
same,outcome,[13],inactive
same,AC50,[9],9.14 µM (active)
same,outcome,[11],inactive
same,AC50,[2],25 µM (active)
same,outcome,[12],inactive
Oc1cc(Cl)ccc1Oc1ccc(Cl)cc1Cl,outcome,[5],inactive
same,outcome,[14],inactive
same,outcome,[13],inactive
same,AC50,[15],13 µM (active)
same,outcome,[15],inactive
same,outcome,[16],inactive
same,outcome,[17],inactive
same,outcome,[6],inactive
same,outcome,[3],inactive
CC1(C)C(C=C(Cl)Cl)C1C(=O)OC(C#N)c1ccc(F)c(Oc2ccccc2)c1 (centres undefined),outcome,[18],inactive
Cc1[nH]c(=O)n(C(C)(C)C)c(=O)c1Cl,AC50,[3],9.17 µM (active)
CC(C)(C)C(O)C(Oc1ccc(Cl)cc1)n1cncn1 (centres undefined),outcome,[5],inactive
same,outcome,[2],inactive
same,outcome,[3],inactive
